The results in this text go back to PubChem BioAssay (NCATS).

The target of assay [1] is Cellular tumor antigen p53 (Homo sapiens) (UniProt P04637). The assay is described as follows: Primary qHTS for small molecule compounds that upregulate eGFP-tagged delta133p53alpha (in N-terminal) cells. (AID 2060322). Also: nearly all actives have a fitted effect of over 75% in size. Also: potency is read from the fitted curve at half-maximal effect.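 As to activation: cells pre-induced with doxycycline then dosed without doxycycline; series mostly up to about 56 µM; 0% = DMSO vehicle and 100% = reference activator.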 As to conditions: NCI-H358 eGFP-delta133p53alpha fluorescence, 24 h; activation: hits give high values. Summed up: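 NCI-H358 cells pre-induced 24 h with 10 ng/ml doxycycline for eGFP-delta133p53alpha, plated dox-free and exposed 24 h at 37C to titrated compounds. Fixed, Hoechst-stained; gated GFP peak intensity by laser scanning cytometry, normalized to DMSO (0%) and 57.5 uM 5-azacytidine (100%).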

Assay [2] concerns the target Aldehyde dehydrogenase, mitochondrial (Homo sapiens) (UniProt P05091). The assay is described as follows: qHTS for Inhibitors of the Aldehyde Dehydrogenase Family (ALDH2) Primary screen (AID 2061308).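 Also: plate controls were vehicle for no effect and reference inhibitor for full effect; nearly all actives have a fitted effect of over 55% in size.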 On the technique in general: qHTS replaces the single test concentration by a dilution series.
The target in assay [3] is Retinaldehyde dehydrogenase 3 (Homo sapiens) (UniProt P47895). The assay is described as follows: qHTS for Inhibitors of the Aldehyde Dehydrogenase Family (ALDH1A3) Primary screen (AID 2061315).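 Also: plate controls were DMSO vehicle for no effect and reference inhibitor for full effect.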

Molecules are shown by their SMILES. Results filed as inconclusive are left out. Values without a mark were called inactive. Active and inactive are the calls of the source. Calls follow the shape of the dose curve; as a rule, active = well fitted curve in the direction sought with a large enough effect; inconclusive = small, poorly fitted or top-dose-only effect, or another doubt; inactive = no such curve, though single readings can be large; an effect the other way counts as inactive or inconclusive.

Cellular tumor antigen p53 (Homo sapiens), sequence (P04637 whole entry, looked up): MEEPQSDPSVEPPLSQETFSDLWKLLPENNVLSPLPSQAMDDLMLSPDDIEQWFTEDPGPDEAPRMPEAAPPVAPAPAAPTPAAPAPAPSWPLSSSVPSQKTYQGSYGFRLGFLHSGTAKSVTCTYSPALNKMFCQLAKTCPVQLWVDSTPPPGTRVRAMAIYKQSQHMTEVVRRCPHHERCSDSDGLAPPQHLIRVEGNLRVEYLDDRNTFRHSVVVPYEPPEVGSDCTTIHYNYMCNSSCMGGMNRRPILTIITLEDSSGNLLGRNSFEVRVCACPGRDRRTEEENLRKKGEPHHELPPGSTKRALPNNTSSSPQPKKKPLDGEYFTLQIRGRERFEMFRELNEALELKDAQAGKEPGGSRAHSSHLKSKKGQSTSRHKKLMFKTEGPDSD

Regarding `COc1ncc2cc(C(=O)Nc3cc(C(=O)NCc4cccc(Cl)c4)ccc3Cl)c(=O)[nH]c2n1`, the Potency in assay [1] was 2690 nM (active). The Potency entry in assay [2] and in assay [3] was “inactive” throughout.

Take `CC1=CC(=O)[C@]2(O[C@@H]3O[C@@H](C)[C@H](O)[C@@H](O)[C@H]3O)C=CO[C@@H](O[C@@H]3O[C@H](CO)[C@@H](O)[C@H](O)[C@H]3O)[C@H]12`: the activation in assay [1] was -18.3%. In addition, the Potency result in assay [2] and in assay [3] was “inactive” throughout.

Consider `CC(=O)O[C@@H]1[C@@H](OC(C)=O)[C@H](C)O[C@@H](O[C@H]2[C@@H]3C=CO[C@@H](O[C@@H]4O[C@H](CO)[C@@H](O)[C@H](O)[C@H]4O)[C@@H]3[C@@]3(CO)O[C@@H]23)[C@@H]1OC(=O)/C=C/c1ccccc1`, for which the activation in assay [1] is -1.53%. Besides, the Potency result in assay [2] and in assay [3] was “inactive” throughout.

`C#Cc1cnc2[nH]c(=O)n(C(CC)CC)c2n1`: the activation in assay [1] was -4.77%. The Potency entry in assay [2] and in assay [3] was “inactive” throughout.

Turning to `CC1(C)CC[C@]2(C(=O)O)CC[C@]3(C)C(=CCC4[C@@]5(C)CC[C@H](O)C(C)(C)C5CC[C@]43C)C2C1` (stereo partly specified), the activation in assay [1] was -0.763%. Besides, the Potency entry in assay [2] and in assay [3] was “inactive” each time.

With `CC(C)C1NC(=O)C2CCCN2C1=O` (stereo unspecified), in assay [1], the activation is 8.93%. Also, the Potency result in assay [2] and in assay [3] was “inactive” throughout.

`C/C(=C/CCC(CO)C1CCC2(C)C3CCC4C(C)(C)C(OC5OC(CO)C(O)C(O)C5O)CC(O)C45CC35CCC12C)COC1OC(CO)C(O)C(O)C1O` (stereo unspecified): the activation in assay [1] is -10.7%. Further, the Potency entry in assay [2] and in assay [3] was “inactive” throughout.

With `CO[C@H]1O[C@@H]2O[C@]3(C)CC[C@H]4[C@H](C)CC[C@@H]([C@H]1C)[C@@]24OO3`, the activation in assay [1] is 10.3%. Moreover, the Potency entry in assay [2] and in assay [3] was “inactive” throughout.

Consider `CC1CCC2(CO)C(C(=O)O)=CCCC2C1(C)CCc1ccoc1` (stereo unspecified), for which the activation in assay [1] is 14.3%. The Potency result in assay [2] and in assay [3] was “inactive” throughout.

For the compound `COC(=O)CC[C@@H](C)C1CCC2C3CCC4C[C@H](OC(C)=O)CCC4(C)C3C[C@H](O)C21C` (stereo partly specified), the activation in assay [1] was 3.67%. In addition, the Potency result in assay [2] and in assay [3] was “inactive” throughout.

Regarding `C[C@]1(O)CC[C@@H]2C(C(=O)O)=CO[C@@H](O[C@@H]3O[C@H](COC(=O)c4ccc(O)cc4)[C@@H](O)[C@H](O)[C@H]3O)[C@@H]21`, the activation in assay [1] was 0.893%. Besides, the Potency entry in assay [2] and in assay [3] was “inactive” each time.

As for `CC1(C)CC[C@]2(C(=O)O)CC[C@]3(C)C(=CCC4[C@@]5(C)CC[C@H](O[C@@H]6O[C@H](CO)[C@@H](O)[C@H](O)[C@H]6O[C@@H]6O[C@H](CO)[C@@H](O)[C@H](O)[C@H]6O)[C@@](C)(CO)C5CC[C@]43C)[C@@H]2C1` (stereo partly specified), the activation in assay [1] was 9.82%. Moreover, the Potency result in assay [2] and in assay [3] was “inactive” each time.

As to `CC(=O)O[C@@H]1[C@H](O[C@@H]2O[C@@H](CO)[C@H](O)[C@H]2O)[C@@H](O[C@@H]2O[C@@H](C)[C@H](O[C@@H]3OC[C@@H](O)[C@H](O)[C@H]3O)[C@@H](O)[C@H]2O)[C@H](OC(=O)[C@]23CCC(C)(C)C[C@H]2C2=CCC4[C@@]5(C)CC[C@H](O[C@@H]6O[C@H](C(=O)O)[C@@H](O)[C@H](O)[C@H]6O[C@@H]6O[C@H](CO)[C@H](O)[C@H](O)[C@H]6O)[C@@](C)(C=O)C5CC[C@@]4(C)[C@]2(C)C[C@H]3O)O[C@@H]1C` (stereo partly specified), the activation in assay [1] was 0.893%. In addition, the activity change, negative = inhibition is -0.326% [at 11.2 µM] in assay [2] and -1.8% [at 11.2 µM] in assay [3].

Consider `O=C(O)[C@H]1Cc2ccccc2CN1`, for which, in assay [1], the activation is 6.21%. In addition, the activity change, negative = inhibition is 6.47% [at 5.59 µM] in assay [2] and -14.2% [at 5.59 µM] in assay [3].

For the compound `O=C(Nc1ccc(C(O)(C(F)(F)F)C(F)(F)F)cc1)c1ccc(C(F)(F)F)cc1`, in assay [1], the activation was 0%. Besides, the Potency result in assay [2] and in assay [3] was “inactive” in each case.

`CC1(C)SC2C(NC(=O)[C@H](NC(=O)N3CCNC3=O)c3ccccc3)C(=O)N2C1C(=O)O` (stereo partly specified): in assay [1], the activation is 17%. Also, the Potency result in assay [2] and in assay [3] was “inactive” in each case.

As for `CC12CCC(C(OC3OC(COC4OCC(O)(CO)C4O)C(O)C(O)C3O)C1)C(C)(C)O2` (stereo unspecified), the activation in assay [1] is -13.4%. Also, the Potency entry in assay [2] and in assay [3] was “inactive” throughout.

Regarding `CC(=O)OC1C(O)C(C)=C(CCC(C)CC(=O)O)C2(C)CCCC(C)(C)C12` (stereo unspecified), in assay [1], the activation was 3.82%. In addition, the Potency result in assay [2] and in assay [3] was “inactive” each time.

Turning to `C/C=C/C(O)C1OC(=O)CC1Nc1ccc(C(=O)O)cc1` (stereo unspecified), the activation in assay [1] was 5.34%. Besides, the Potency entry in assay [2] and in assay [3] was “inactive” in each case.

On to `CC(C)C(C#N)O[C@@H]1O[C@H](CO[C@@H]2O[C@@H](C)[C@H](O)[C@@H](O)[C@H]2O)[C@@H](O)[C@H](O)[C@H]1O` (stereo partly specified), for which the activation in assay [1] is -3.82%. In addition, the Potency result in assay [2] and in assay [3] was “inactive” in each case.

As for `O=C(O[C@@H]1O[C@H](CO)[C@@H](O)[C@H](O)[C@H]1O)c1ccccc1`, in assay [1], the activation is -9.82%. Moreover, the Potency entry in assay [2] and in assay [3] was “inactive” throughout.

For the compound `COc1cc(CCO)ccc1O[C@@H]1O[C@H](CO)[C@@H](O)[C@H](O)[C@H]1O`, the activation in assay [1] is 5.36%. Further, the Potency result in assay [2] and in assay [3] was “inactive” in each case.

As for `C=CC1(C)CC(OC(=O)/C(C)=C\COC(C)=O)C(C(=C)C(=O)O)C(O)C1C(=C)CO` (stereo unspecified), the activation in assay [1] is 0%. The Potency result in assay [2] and in assay [3] was “inactive” in each case.

Turning to `C/C=C/C=C/C=C/C(=O)O[C@@H]1[C@@H](OC)C2=C(C(=O)N(C(CCC(=O)O)C(=O)O)C2)[C@@]2(C)CCCC(C)(C)[C@H]12` (stereo partly specified), the activation in assay [1] was -27.5%. The Potency result in assay [2] and in assay [3] was “inactive” in each case.

In the case of `[N-]=[N+]=N[C@]1(CO)O[C@@H](n2ccc(=O)[nH]c2=O)[C@@H](O)[C@@H]1O`, the activation in assay [1] was 7%. In addition, the Potency entry in assay [2] and in assay [3] was “inactive” throughout.

As to `CN(C)C(=O)C(=O)c1cn(C)c2cc(Cl)c(C(=O)N3CCC(Cc4ccc(F)cc4)CC3)cc12`, the activation in assay [1] is -10.7%. For the same compound, the Potency entry in assay [2] and in assay [3] was “inactive” each time.

Turning to `C=CC(C)(C)C12Nc3c(ccc4c3OC(C)(C)C=C4)C1(O)CC1C(=O)N3CCCC3C(=O)N12` (stereo unspecified), the activation in assay [1] was -0.763%. In addition, the Potency result in assay [2] and in assay [3] was “inactive” throughout.

`COc1cc(NC(=O)Nc2cccc(CNC(=O)O[C@H]3CCOC3)c2)ccc1-c1cnco1`: in assay [1], the activation was 7.14%. Also, the Potency entry in assay [2] and in assay [3] was “inactive” in each case.

As to `CC1OC(OC2C(CO)OC(OCC3OC(OC(=O)C45CCC(C)(C)CC4C4=CCC6C7(C)CCC(OC8OC(CO)C(O)C(OC9OC(CO)C(O)C(O)C9O)C8O)C(C)(C)C7CCC6(C)C4(C)CC5)C(O)C(O)C3O)C(O)C2O)C(O)C(O)C1OC1OC(CO)C(O)C(O)C1O` (stereo unspecified), the activation in assay [1] was -2.29%. Also, the values for the activity change, negative = inhibition in assay [2] and in assay [3] were -2.7% [at 11.2 µM] and 7.19% [at 11.2 µM], respectively.

In the case of `C=C1C2(C)CC3C4(C)C=CC(=O)OC(C)(C)C4CCC3(C)C1(C(=O)OC)C(=O)C(C)(O)C2=O` (stereo unspecified), the activation in assay [1] was -21.4%. Besides, the Potency result in assay [2] and in assay [3] was “inactive” throughout.

In the case of `CC(C)CC1NC(=O)C(C)NC(=O)C(CC(C)C)OC(=O)CCCNC1=O` (stereo unspecified), the activation in assay [1] was -2.68%. Moreover, the Potency entry in assay [2] and in assay [3] was “inactive” throughout.

For `CC1CCCC2OC2C(=O)c2c(O)cc(O)cc2CC(=O)O1` (stereo unspecified), the activation in assay [1] is 16%. For the same compound, the Potency result in assay [2] and in assay [3] was “inactive” in each case.

`COc1cc(C(=O)OC[C@H]2O[C@H](O[C@@]3(CO)O[C@@H](CO)[C@H](O)[C@H]3O)[C@H](O)[C@@H](O)[C@@H]2O)ccc1O`: the activation in assay [1] was -1.53%. In addition, the Potency entry in assay [2] and in assay [3] was “inactive” throughout.

For `CC1(C)CC2C(C1)C(C)(O)C13CC1(COC3=O)C2O` (stereo unspecified), in assay [1], the activation was 8.93%. Moreover, the Potency entry in assay [2] and in assay [3] was “inactive” each time.

As for `COc1cc(/C=C/C(=O)OC[C@H]2O[C@@](CO)(O[C@H]3O[C@H](CO)[C@@H](O)[C@H](O)[C@H]3O)[C@@H](OC(=O)/C=C/c3ccc(O)c(OC)c3)[C@@H]2O)ccc1O`, the activation in assay [1] is -3.82%. Besides, the Potency entry in assay [2] and in assay [3] was “inactive” each time.

On to `CNCCN1CCC(c2cc(CN(C)C(=O)c3cccc(Oc4ccccc4)c3)ccn2)CC1`, for which the activation in assay [1] is -4.33%. The Potency result in assay [2] and in assay [3] was “inactive” in each case.

On to `O=C(O)Cc1cn(C2OCC(O)C(O)C2O[C@@H]2O[C@H](CO)[C@@H](O)[C@H](O)[C@H]2O)c2ccccc12` (stereo partly specified), for which the activation in assay [1] was 3.82%. Besides, the Potency entry in assay [2] and in assay [3] was “inactive” in each case.
